Compounds with a hit are over-represented: about 0.67% of the library has one in this group of screens.
PKA inh: PKA (human) kinase inhibition | PKA Kemptide phosphorylation, Kinase-Glo ATP luminescence | inhibition, % at 6 µM | hit rate 0.1% among 65,000;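 active = inhibition above the screen-wide mean inhibition plus 3 SD, cut at about 21% in these data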
DUSP1 inh: blocks human MKP-1 phosphatase activity. hit rate 0.15% among 65,000. inhibition, %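 (compounds tested at a single concentration somewhere between 10 and 100 µM)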. AID 374. P28562. recombinant MKP-1, OMFP hydrolysis fluorescence;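 active = inhibition above about 50%, limit read from the data; inconclusive = inhibition over screen mean plus 3 SD, below that limit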;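 also: 0% = DMSO max control wells and 100% = wells with enzyme stopped by NaOH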
WNV NS2B-NS3 inh: inhibitors of West Nile virus NS2B-NS3 protease; AID 577; hit rate 0.18% among 65,000; z-score (concentration not given with the values); WNV NS2B-NS3 protease, fluorogenic substrate Ex360/Em465; hits give low values; in the data active = z-score below about -3
Cdc25B inh: human M-phase inducer phosphatase 2 inhibition; recombinant Cdc25B, OMFP fluorescence Ex485/Em525; inhibition, %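 (compounds tested at 10 µM final in the well)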; hit rate 0.1% among 65,000; in the data active = inhibition above about 50%
ROCK2 inh: inhibitors of human Rho kinase 2. purified ROCK2, Kinase-Glo ATP depletion luminescence. AID 604. hit rate 0.35% among 60,000. inhibition, % at 6 µM. O75116;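 active = inhibition above the screen-wide mean inhibition plus 3 SD, cut at about 18% in these data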;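 also: plate controls were DMSO wells for no effect and Y-27632 control wells after no-enzyme background subtraction for full effect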
Target sequence (O75116 whole entry, looked up): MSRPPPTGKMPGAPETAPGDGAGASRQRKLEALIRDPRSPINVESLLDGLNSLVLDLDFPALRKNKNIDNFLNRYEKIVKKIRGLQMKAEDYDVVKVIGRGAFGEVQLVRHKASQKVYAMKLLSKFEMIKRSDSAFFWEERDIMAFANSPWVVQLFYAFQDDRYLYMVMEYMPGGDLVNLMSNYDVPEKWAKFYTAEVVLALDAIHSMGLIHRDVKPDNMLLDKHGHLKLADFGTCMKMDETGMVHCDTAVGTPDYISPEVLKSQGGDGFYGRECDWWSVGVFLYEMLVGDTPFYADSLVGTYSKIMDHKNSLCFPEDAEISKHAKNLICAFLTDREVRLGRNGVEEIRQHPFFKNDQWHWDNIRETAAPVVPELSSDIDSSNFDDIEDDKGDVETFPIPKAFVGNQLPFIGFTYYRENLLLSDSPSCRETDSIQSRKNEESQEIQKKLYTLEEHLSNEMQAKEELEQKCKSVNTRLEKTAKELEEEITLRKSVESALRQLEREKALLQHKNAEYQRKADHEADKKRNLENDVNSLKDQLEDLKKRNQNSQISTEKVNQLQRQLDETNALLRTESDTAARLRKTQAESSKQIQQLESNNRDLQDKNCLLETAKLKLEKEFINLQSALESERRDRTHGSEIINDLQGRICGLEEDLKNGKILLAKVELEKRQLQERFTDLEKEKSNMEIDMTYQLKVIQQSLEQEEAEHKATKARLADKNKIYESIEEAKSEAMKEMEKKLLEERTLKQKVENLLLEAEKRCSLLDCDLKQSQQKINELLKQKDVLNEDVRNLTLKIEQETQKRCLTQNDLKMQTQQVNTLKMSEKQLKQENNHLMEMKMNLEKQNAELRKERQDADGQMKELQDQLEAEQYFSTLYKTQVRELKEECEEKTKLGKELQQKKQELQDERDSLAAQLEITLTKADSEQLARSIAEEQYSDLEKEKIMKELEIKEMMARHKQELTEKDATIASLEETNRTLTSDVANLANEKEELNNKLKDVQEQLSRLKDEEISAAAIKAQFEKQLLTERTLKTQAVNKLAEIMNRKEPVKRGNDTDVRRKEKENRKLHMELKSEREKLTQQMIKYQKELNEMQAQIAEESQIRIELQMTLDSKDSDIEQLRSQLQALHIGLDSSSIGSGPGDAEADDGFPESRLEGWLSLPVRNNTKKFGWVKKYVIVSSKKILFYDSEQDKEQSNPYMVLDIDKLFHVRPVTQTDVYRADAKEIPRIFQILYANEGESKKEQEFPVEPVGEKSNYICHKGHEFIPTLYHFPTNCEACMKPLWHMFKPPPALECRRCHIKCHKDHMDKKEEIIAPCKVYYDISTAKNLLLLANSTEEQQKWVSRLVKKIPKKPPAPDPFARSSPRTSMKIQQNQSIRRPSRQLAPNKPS
Redox H2O2 0p5DTT: redox cycling H2O2 generation, Cdc25B counter-screen; shares compounds with Cdc25B inh; cell-free redox cycling H2O2 generation, 0.5 mM DTT; EC50, µM; hit rate 50% among 30; AID 682; in the data active = EC50 below about 30 µM
Redox H2O2 1DTT: generates H2O2 by redox cycling in 1 mM DTT. shares compounds with Cdc25B inh. EC50, µM. cell-free redox cycling H2O2 generation. 30 tested, under 10 active; in the data active = EC50 below about 50 µM
Redox H2O2: redox cycling H2O2 generation, MKP probe counter-screen; shares compounds with DUSP1 inh; DTT, phenol red/HRP; EC50, µM; 60 tested, under 10 active; AID 672; call rule not given here
* = called active by the depositor; ? = inconclusive; · = no result shown.

SMILES	PKA inh	DUSP1 inh	WNV NS2B-NS3 inh	Cdc25B inh	ROCK2 inh	Redox H2O2	others
O=C(Nc1ccc2nc(-c3ccco3)c(-c3ccco3)nc2c1)N1CCCCCC1	5	51*	-0.75	51*	7	>50	Redox H2O2 0p5DTT=>50;Redox H2O2 1DTT=>50
O=C1NCCCc2c1oc1cc(Br)c(O)c(Br)c21	1	5	0.95	19	0	·
CCn1c(SCC(=O)Nc2ccc3c(c2)OCCO3)nnc1-c1ccco1	4	3	0.18	-5	-3	·
Nc1c(N2CCCC2)cc(Cl)c2nonc12	10	72*	0.5	5	2	>50
CCCSc1nnc(NC(=O)c2sc3nc(-c4cccs4)ccc3c2N)s1	-6	53*	-0.29	20	-4	>50
O=S1(=O)CCC(NCC2CCCO2)C1 (configuration not stated)	3	-3	-0.88	3	1	·
COc1cccc(C2NC(=O)NC(O)(C(F)(F)F)C2C(=O)c2cccnc2)c1OC (configuration not stated)	6	1	-1.2	-11	2	·
Cc1cc(NC(=O)c2ccc(S(=O)(=O)N3CCCC3)cc2)nc2c1c(=O)oc1ccccc12	4	67*	-0.59	0	·	>50
O=C(NCCCc1ccccc1)c1ccncc1	14	-2	-0.84	-5	8	·
CCOC(=O)CNC(=O)C(CO)NC(=O)OCc1ccccc1 (configuration not stated)	1	-7	-0.95	-6	5	·
Cc1cc(C)n2c(SCC(=O)N3CCN(S(=O)(=O)c4ccc(Cl)cc4)CC3)nnc2n1	2	56*	-1.7	-1	5	>50
Nc1c(N2CCOCC2)cc(Cl)c2nonc12	10	-15	-0.71	-5	6	·
CC(=O)[C@@H]1[C@@H]2C(=O)N(c3ccc(F)c(Cl)c3)C(=O)[C@@H]2C2c3ccccc3C=CN21 (some centres not stated)	-2	20	0.15	14	-7	>50
O=C(c1cccs1)c1no[n+]([O-])c1C(=O)c1cccs1	11	91*	-0.83	11	7	>50
O=c1o[nH]c(-c2ccccc2)c1C1=NCCCCC1	0	-12	0.93	8	7	·
CCOC(=O)c1ccc2c(c1)C1C=CCC1C(C(=O)O)N2 (configuration not stated)	10	57*	-0.52	27	8	>50
Cc1cc(N2CCC(C(=O)NC3CC3)CC2)nc(-c2ccccc2)n1	2	8	-0.38	-2	2	·
Cc1ccc(F)cc1NC(=O)c1cccc2nccnc12	-1	-6	-0.34	6	-7	·
Nc1nc2c(s1)CCc1c-2cnn1-c1ccccc1	6	52*	-0.16	19	6	>50
O=C(Nc1ccccc1N1CCN(C(=O)c2ccc(Cl)cc2)CC1)c1cccnc1	8	12	0.56	2	4	·
Cc1ccc2c(c1C)NC(C(=O)O)C1CC=CC21 (configuration not stated)	6	?	-2.7	53*	5	·	Redox H2O2 0p5DTT=>50;Redox H2O2 1DTT=>50
CCOC(=O)C(C(=O)OCC)c1cc(Br)c2noc3c2c1C(=O)c1ccccc1-3	4	32	0.29	62*	·	·	Redox H2O2 0p5DTT=26*;Redox H2O2 1DTT=46*
CC(COc1ccccc1)NC(C)C(O)c1ccc(O)cc1 (configuration not stated)	4	-23	1.4	-10	6	·
COc1ccc(Cn2c(C)nc3c(c2=O)c2nc4ccccc4nc2n3Cc2ccco2)cc1	11	40	-1.1	7	3	>50
CCCCCC#CCC#CCC#CCC#CCCCC(=O)O	-7	29	-0.23	20	-2	>50
SMILES	PKA inh	DUSP1 inh	WNV NS2B-NS3 inh	Cdc25B inh	ROCK2 inh	Redox H2O2	others
Cn1ncc2c1ncn1nc(CCc3ccccc3)nc21	11	-21	1.7	-3	6	·
COc1ccc(-c2nc(CSCC(=O)N3CCN(c4cccc(C)c4)C(C)C3)c(C)o2)cc1OC (configuration not stated)	6	16	-0.34	-18	4	·
O=C(O)c1cccc(N2C(=O)CCC2=O)c1	0	6	-0.2	-5	3	·
COc1ccc(-n2c(NC(=O)c3ccco3)c(C#N)c3nc4ccccc4nc32)cc1	8	24	0.77	6	4	>50
CCC(=O)N1CCc2cc(S(=O)(=O)NCCCOC)ccc21	3	-6	-0.54	2	·	·
COc1ccc(Br)cc1/C=c1\sc2nc(-c3ccco3)nn2c1=O	6	58*	-3*	61*	6	>50	Redox H2O2 0p5DTT=>50;Redox H2O2 1DTT=>50
CCCCCNC(=O)c1ccc2c(=O)[nH]c3c(C(=O)NCC4CCCO4)sc(=S)n3c2c1 (configuration not stated)	10	55*	-0.56	-4	8	>50
N#Cc1c(N)sc(=S)c2c1CCN(Cc1ccccc1)C2	19	100*	1.1	102*	5	35*	Redox H2O2 0p5DTT=13*;Redox H2O2 1DTT=24*
Cc1nn(CC(=O)Nc2ccccc2)c(=O)c2ccccc12	0	-3	-0.73	-15	1	·
Cc1cccc(NC(=O)c2cc(NC(=O)C3CCCCC3C(=O)O)ccc2N2CCCCC2)c1 (configuration not stated)	13	65*	0.92	10	10	>50
Cc1c(NC2=NC3(CCCCC3)Cc3ccccc32)c(=O)n(-c2ccccc2)n1C	9	3	-0.25	-6	5	·
FC(F)(F)c1ccc(N2CCOCC2)c(Nc2nc3ccccc3n3cnnc23)c1	6	61*	-1.9	-10	2	>50
CCC(Sc1nc2c(c(=O)[nH]1)CCC2)C(=O)Nc1cccc(OC)c1 (configuration not stated)	0	9	-0.63	6	2	·
O=C(c1ccccc1F)N1CCN(c2ccccc2F)CC1	3	-5	0.63	-1	6	·
Cc1ccccc1Nc1cc2ccccc2c(=O)[nH]1	2	8	0.48	81*	4	·	Redox H2O2 0p5DTT=>50;Redox H2O2 1DTT=>50
CCn1c(SCC(=O)Nc2ccc3c(c2)c2ccccc2n3CC)nnc1-c1ccco1	-6	64*	-3*	24	-11	>50
CCOC(=O)c1c(NC(=O)Cc2cccs2)sc(C)c1C	-3	-6	-1.4	-14	-1	·
